# Results from PubChem BioAssay AID1159580 (chemical genetic matrix, 2015).
# Several values for one entry are separate records, joined by “and”; a condition that tells them apart may be missing. Identical values can stand only once. Screen size: about 5,500 compounds; about 2,000 (36%) were called active. About 18% were inconclusive and are not listed. This is one part of the list. A number with no mark means an inactive call. No stated cut-off is given here; in the data, active means normalized growth mostly below about 0.91 (no sharp cut-off); inconclusive means no clear call, values can overlap the other calls; inactive means mostly above about 0.92.
# Experiment: chemical genetic growth profiling, strain panel (AID 1159580);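 further: tested at 20 µM; growth read once vehicle control cultures reached saturation at 30 °C; 1 = growth at the plate median or of vehicle wells; lower values mean less growth of the strain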
# Conditions: S. cerevisiae deletion strains, growth OD
compound,measurement,setting,value
COc1ccc([C@H]2COc3c(ccc(O)c3OC)C2)c(OC)c1O,normalized growth,"locus YAL021C, strain ccr4, hits give low values",0.984
same,normalized growth,"locus YAL026C, strain drs2, hits give low values",0.975
same,normalized growth,"locus YAL030W, strain snc1, hits give low values",0.992
same,normalized growth,"locus YBL061C, strain skt5, hits give low values",0.989
same,normalized growth,"locus YBR009C, strain hhf1, hits give low values",0.976
same,normalized growth,"locus YBR021W, strain FUR4, hits give low values",1.11
same,normalized growth,"locus YBR023C, strain chs3, hits give low values",0.985
same,normalized growth,"locus YBR171W, strain sec66, hits give low values",0.969
same,normalized growth,"locus YBR229C, strain ROT2, hits give low values",0.947
same,normalized growth,"locus YBR231C, strain swc5, hits give low values",0.988
same,normalized growth,"locus YBR279W, strain paf1, hits give low values",0.984
same,normalized growth,"locus YCL011C, strain gbp2, hits give low values",0.972
same,normalized growth,"locus YCL016C, strain dcc1, hits give low values",0.989
same,normalized growth,"locus YCL029C, strain bik1, hits give low values",0.993
same,normalized growth,"locus YCL061C, strain MRC1, hits give low values",0.968
same,normalized growth,"locus YCL069W, strain vba3, hits give low values",0.988
same,normalized growth,"locus YCR088W, strain abp1, hits give low values",0.984
same,normalized growth,"locus YDL005C, strain med2, hits give low values",0.975
same,normalized growth,"locus YDL035C, strain GPR1, hits give low values",0.998
same,normalized growth,"locus YDL040C, strain nat1, hits give low values",0.991
same,normalized growth,"locus YDL074C, strain BRE1, hits give low values",1.02
same,normalized growth,"locus YDL101C, strain DUN1, hits give low values",0.978
same,normalized growth,"locus YDL185W, strain tfp1, hits give low values",0.946
same,normalized growth,"locus YDL192W, strain arf1, hits give low values",0.971
same,normalized growth,"locus YDR001C, strain nth1, hits give low values",0.986
same,normalized growth,"locus YDR069C, strain doa4, hits give low values",0.979
same,normalized growth,"locus YDR101C, strain arx1, hits give low values",0.969
same,normalized growth,"locus YDR137W, strain rgp1, hits give low values",0.828 (active)
same,normalized growth,"locus YDR159W, strain sac3, hits give low values",0.974
same,normalized growth,"locus YDR162C, strain NBP2, hits give low values",0.943
same,normalized growth,"locus YDR195W, strain ref2",1
same,normalized growth,"locus YDR297W, strain sur2, hits give low values",0.98
same,normalized growth,"locus YDR318W, strain mcm21, hits give low values",0.986
same,normalized growth,"locus YDR334W, strain swr1, hits give low values",0.962
same,normalized growth,"locus YDR335W, strain msn5, hits give low values",0.98
same,normalized growth,"locus YDR388W, hits give low values",0.995
same,normalized growth,"locus YDR392W, strain spt3, hits give low values",0.926
same,normalized growth,"locus YDR502C, strain sam2, hits give low values",0.977
same,normalized growth,"locus YEL003W, strain gim4, hits give low values",0.976
same,normalized growth,"locus YEL037C, strain rad23, hits give low values",0.992
same,normalized growth,"locus YEL061C, strain CIN8 (second series), hits give low values",0.973
same,normalized growth,"locus YEL061C, strain CIN8, hits give low values",0.985
same,normalized growth,"locus YER015W, strain faa2, hits give low values",0.989
same,normalized growth,"locus YER016W, strain bim1, hits give low values",0.983
same,normalized growth,"locus YER110C, hits give low values",0.962
same,normalized growth,"locus YER111C, strain swi4, hits give low values",0.983
same,normalized growth,"locus YER155C, strain BEM2 (second series), hits give low values",0.988
same,normalized growth,"locus YER155C, strain BEM2, hits give low values",1.01
same,normalized growth,"locus YER167W, strain BCK2, hits give low values",1
same,normalized growth,"locus YFR010W, strain ubp6, hits give low values",0.957
same,normalized growth,"locus YGL078C, strain dbp3, hits give low values",0.978
same,normalized growth,"locus YGL086W, strain mad1, hits give low values",0.994
same,normalized growth,"locus YGL167C, strain pmr1, hits give low values",0.981
same,normalized growth,"locus YGL173C, strain kem1, hits give low values",0.977
same,normalized growth,"locus YGL227W, strain vid30, hits give low values",0.988
same,normalized growth,"locus YGL240W, strain doc1, hits give low values",0.978
same,normalized growth,"locus YGL248W, strain PDE1, hits give low values",0.985
same,normalized growth,"locus YGL253W, strain hxk2, hits give low values",0.997
same,normalized growth,"locus YGR078C, strain PAC10, hits give low values",0.989
same,normalized growth,"locus YGR135W, strain pre9, hits give low values",0.986
same,normalized growth,"locus YGR229C, strain SMI1, hits give low values",0.987
same,normalized growth,"locus YGR252W, strain gcn5, hits give low values",1.03
same,normalized growth,"locus YHR013C, strain ard1, hits give low values",0.978
same,normalized growth,"locus YHR027C, strain rpn1, hits give low values",0.978
same,normalized growth,"locus YHR030C, strain SLT2, hits give low values",1
same,normalized growth,"locus YHR079C, strain IRE1 (second series), hits give low values",0.997
same,normalized growth,"locus YHR079C, strain IRE1, hits give low values",1.02
same,normalized growth,"locus YHR094C, strain hxt1, hits give low values",0.98
same,normalized growth,"locus YHR129C, strain ARP1, hits give low values",1.01
same,normalized growth,"locus YHR142W, strain chs7, hits give low values",0.968
same,normalized growth,"locus YHR200W, strain rpn10, hits give low values",0.967
same,normalized growth,"locus YIL066C, strain RNR3, hits give low values",0.975
same,normalized growth,"locus YIL073C, strain SPO22, hits give low values",0.924
same,normalized growth,"locus YIL125W, strain kgd1, hits give low values",0.987
same,normalized growth,"locus YIR030C, strain dcg1, hits give low values",1
same,normalized growth,"locus YJL092W, strain hpr5, hits give low values",0.977
same,normalized growth,"locus YJL095W, strain BCK1 (second series), hits give low values",0.995
same,normalized growth,"locus YJL095W, strain BCK1, hits give low values",0.98 and 1.03
same,normalized growth,"locus YJL115W, strain asf1, hits give low values",0.967
same,normalized growth,"locus YJL129C, strain trk1, hits give low values",0.977
same,normalized growth,"locus YJL134W, strain LCB3, hits give low values",0.994
same,normalized growth,"locus YJL154C, strain vps35, hits give low values",0.983
same,normalized growth,"locus YJL164C, strain tpk1, hits give low values",0.967
same,normalized growth,"locus YJL166W, strain qcr8, hits give low values",0.993
same,normalized growth,"locus YJL168C, strain set2, hits give low values",0.989
same,normalized growth,"locus YJL187C, strain SWE1 (second series), hits give low values",0.981
same,normalized growth,"locus YJL187C, strain SWE1, hits give low values",0.991
same,normalized growth,"locus YJR043C, strain POL32, hits give low values",0.987
same,normalized growth,"locus YJR066W, strain TOR1, hits give low values",1.01
same,normalized growth,"locus YJR075W, strain HOC1, hits give low values",0.969
same,normalized growth,"locus YKL009W, strain mrt4, hits give low values",0.977
same,normalized growth,"locus YKL068W, hits give low values",0.973
same,normalized growth,"locus YKL085W, strain MDH1 (second series), hits give low values",0.974
same,normalized growth,"locus YKL085W, strain MDH1, hits give low values",0.974
same,normalized growth,"locus YKL160W, strain elf1, hits give low values",0.986
same,normalized growth,"locus YKL190W, strain CNB1, hits give low values",0.991
same,normalized growth,"locus YKR001C, strain vps1, hits give low values",1
same,normalized growth,"locus YKR026C, strain gcn3, hits give low values",0.982
same,normalized growth,"locus YKR091W, strain srl3, hits give low values",0.992
same,normalized growth,"locus YLL001W, strain dnm1, hits give low values",0.978
same,normalized growth,"locus YLL026W, hits give low values",0.994
same,normalized growth,"locus YLL041C, strain sdh2, hits give low values",0.98
same,normalized growth,"locus YLR027C, strain aat2, hits give low values",1
same,normalized growth,"locus YLR039C, strain RIC1, hits give low values",0.953
same,normalized growth,"locus YLR058C, strain SHM2, hits give low values",0.98
same,normalized growth,"locus YLR102C, strain apc9, hits give low values",0.997
same,normalized growth,"locus YLR113W, strain HOG1, hits give low values",0.969
same,normalized growth,"locus YLR221C, strain rsa3, hits give low values",0.993
same,normalized growth,"locus YLR258W, strain gsy2, hits give low values",0.992
same,normalized growth,"locus YLR262C, strain YPT6 (second series), hits give low values",0.912
same,normalized growth,"locus YLR262C, strain YPT6, hits give low values",0.939
same,normalized growth,"locus YLR268W, strain sec22, hits give low values",0.99
same,normalized growth,"locus YLR320W, strain mms22, hits give low values",0.987
same,normalized growth,"locus YLR330W, strain CHS5, hits give low values",1
same,normalized growth,"locus YLR342W, strain FKS1 (second series), hits give low values",1.05
same,normalized growth,"locus YLR342W, strain FKS1, hits give low values",0.989
same,normalized growth,"locus YLR357W, strain rsc2, hits give low values",0.978
same,normalized growth,"locus YLR370C, strain arc18, hits give low values",0.977
same,normalized growth,"locus YLR371W, strain rom2, hits give low values",0.994
same,normalized growth,"locus YLR384C, strain iki3, hits give low values",0.995
same,normalized growth,"locus YLR418C, strain cdc73, hits give low values",1
same,normalized growth,"locus YML016C, strain PPZ1, hits give low values",0.995
same,normalized growth,"locus YML032C, strain rad52, hits give low values",0.993
same,normalized growth,"locus YML120C, strain ndi1, hits give low values",0.979
same,normalized growth,"locus YML124C, strain tub3, hits give low values",0.974
same,normalized growth,"locus YMR058W, strain fet3, hits give low values",0.97
same,normalized growth,"locus YMR078C, strain ctf18, hits give low values",0.99
same,normalized growth,"locus YMR125W, strain sto1, hits give low values",0.979
same,normalized growth,"locus YMR129W, hits give low values",0.977
same,normalized growth,"locus YMR205C, strain PFK2, hits give low values",0.978
same,normalized growth,"locus YMR223W, strain ubp8, hits give low values",0.972
same,normalized growth,"locus YMR231W, strain pep5, hits give low values",0.996
same,normalized growth,"locus YMR307W, strain GAS1, hits give low values",1.09
same,normalized growth,"locus YNL067W, strain RPL9B, hits give low values",0.996
same,normalized growth,"locus YNL071W, strain lat1, hits give low values",0.982
same,normalized growth,"locus YNL183C, strain NPR1, hits give low values",0.974
same,normalized growth,"locus YNL209W, strain ssb2, hits give low values",0.987
same,normalized growth,"locus YNL233W, strain BNI4, hits give low values",0.996
same,normalized growth,"locus YNL248C, strain rpa49, hits give low values",0.977
same,normalized growth,"locus YNL250W, strain rad50, hits give low values",0.968
same,normalized growth,"locus YNL271C, strain bni1, hits give low values",0.979
same,normalized growth,"locus YNL298W, strain CLA4, hits give low values",0.975
same,normalized growth,"locus YNL307C, strain MCK1, hits give low values",0.986
same,normalized growth,"locus YNL322C, strain KRE1 (second series), hits give low values",0.991
same,normalized growth,"locus YNR049C, strain mso1, hits give low values",0.995
same,normalized growth,"locus YNR052C, strain pop2, hits give low values",0.996
same,normalized growth,"locus YOL006C, strain TOP1, hits give low values",1.1
same,normalized growth,"locus YOL012C, strain htz1",0.955
same,normalized growth,"locus YOL147C, strain pex11, hits give low values",0.995
same,normalized growth,"locus YOR001W, strain rrp6, hits give low values",0.986
same,normalized growth,"locus YOR061W, strain CKA2, hits give low values",0.966
same,normalized growth,"locus YOR069W, strain VPS5, hits give low values",0.999
same,normalized growth,"locus YOR070C, strain gyp1, hits give low values",0.988
same,normalized growth,"locus YOR080W, strain dia2, hits give low values",0.988
same,normalized growth,"locus YOR083W, strain WHI5, hits give low values",0.985
same,normalized growth,"locus YOR106W, strain vam3, hits give low values",0.976
same,normalized growth,"locus YOR136W, strain idh2, hits give low values",0.978
same,normalized growth,"locus YOR144C, strain elg1, hits give low values",0.983
same,normalized growth,"locus YOR184W, strain ser1, hits give low values",0.956
same,normalized growth,"locus YOR231W, strain MKK1, hits give low values",1.03
same,normalized growth,"locus YOR265W, strain rbl2, hits give low values",0.994
same,normalized growth,"locus YOR270C, strain vph1, hits give low values",0.933
same,normalized growth,"locus YOR290C, strain snf2, hits give low values",0.966
same,normalized growth,"locus YOR316C, strain cot1, hits give low values",0.981
same,normalized growth,"locus YPL051W, strain arl3, hits give low values",0.995
same,normalized growth,"locus YPL055C, strain LGE1, hits give low values",1.01
same,normalized growth,"locus YPL078C, strain atp4, hits give low values",0.986
same,normalized growth,"locus YPL106C, strain sse1, hits give low values",0.989
same,normalized growth,"locus YPL240C, strain hsp82, hits give low values",0.963
same,normalized growth,"locus YPL241C, strain CIN2, hits give low values",0.958
same,normalized growth,"locus YPL256C, strain CLN2, hits give low values",1.03
same,normalized growth,"locus YPR119W, strain clb2, hits give low values",0.978
same,normalized growth,"locus YPR141C, strain kar3, hits give low values",0.979
same,normalized growth,"locus YPR163C, strain tif3, hits give low values",0.981
same,normalized growth,"locus YPR167C, strain met16, hits give low values",1
same,normalized growth,"strain wtn01, hits give low values",0.981
